NALP1 inh = NALP1 inflammasome inhibitors in reconstituted yeast, colorimetric, S. cerevisiae, triplicate retest; S. cerevisiae NALP1/ASC/caspase-1 growth, X-gal OD620, 72 h; inhibition, % at 10 µM; 280,000 compounds, 0.61% hits; AID 2071, 2009; in the data active = inhibition mostly above about 24%, no sharp cut-off; inactive = mostly below about 32%
SUMO Mot1 rescue = yeast Mot1-301 growth rescue at high temperature, primary screen, SUMOylation pathway inhibitor project, S. cerevisiae, ATP luminescence, 38.5C; S. cerevisiae Mot1-301 growth rescue; percent above DMSO median, 100 means doubled; growth rescue, % at 18.8 µM; 320,000 compounds, 1% hits;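 active = every valid replicate shows activation above 250% relative to neutral control wells; inactive = the rest, any valid replicate at or below 250%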;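 also: OY570 slx delta 5 strain wells were the positive control but not used for scaling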
CHT PAM = CHT positive allosteric modulators, primary screen, cell-based, membrane potential dye, choline EC20; High affinity choline transporter 1 (Homo sapiens), Q9GZV3; 310,000 compounds, 0.49% hits; B-score at 10 µM; CHT-expressing cells; active compounds read high; LV-AA mutant CHT in HEK293 cells;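 active = initial fluorescence not abnormally high and integrated response B-score, plate-corrected, over 3 SD above library mean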
Target sequence (Q9GZV3 whole entry, looked up): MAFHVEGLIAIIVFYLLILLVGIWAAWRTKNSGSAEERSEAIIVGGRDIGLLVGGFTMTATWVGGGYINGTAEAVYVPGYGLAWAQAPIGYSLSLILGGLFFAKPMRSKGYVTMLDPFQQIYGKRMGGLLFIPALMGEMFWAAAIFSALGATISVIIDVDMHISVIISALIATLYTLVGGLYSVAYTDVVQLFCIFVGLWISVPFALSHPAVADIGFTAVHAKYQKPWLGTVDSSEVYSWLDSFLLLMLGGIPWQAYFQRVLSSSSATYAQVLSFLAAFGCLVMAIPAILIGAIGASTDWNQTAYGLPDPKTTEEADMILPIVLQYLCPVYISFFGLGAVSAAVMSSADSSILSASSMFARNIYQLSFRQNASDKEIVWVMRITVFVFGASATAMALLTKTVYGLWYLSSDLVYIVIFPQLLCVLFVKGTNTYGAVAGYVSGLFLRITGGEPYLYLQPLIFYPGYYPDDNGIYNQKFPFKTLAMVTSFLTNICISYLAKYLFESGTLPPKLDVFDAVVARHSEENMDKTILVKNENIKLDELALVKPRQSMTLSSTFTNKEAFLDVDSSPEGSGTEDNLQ
CHT inh = inhibitors of human choline transporter CHT; B-score at 10 µM; AID 488975, 2010; 310,000 compounds, 0.86% hits; CHT-expressing cells, membrane potential dye, choline response; active compounds read low;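 active = B-score over 3 SD under the library average, and starting fluorescence ratio not unusually high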;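 also: choline stimulus applied at its EC90 after an EC20 pre-addition; B-score computed on integrated fluorescence ratio after choline addition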
NALP3 yeast inh = NALP3 inflammasome inhibitors in reconstituted yeast, primary screen, luminescence, uHTS | Yeast reconstituted NLRP3/ASC/caspase-1, beta-gal luminescence, 24 h | inhibition, % at 10 µM | 330,000 compounds, 0.39% hits | AID 2825, 2010;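 active = inhibition of 50% or more; inactive = inhibition below 50%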;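 also: plate controls were induced DMSO wells for no effect and uninduced yeast grown without galactose for full effect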
A1 inh = caspase 3/7 activation in MEF A1-2A-BIM cells, primary screen, A1 inhibitor project, cell-based, luminescence, HTS; Caspase-Glo 3/7 luminescence, 3 h; percent of clofoctol response, vehicle zero; caspase activation, % (concentration not given with the values); 330,000 compounds, 0.066% hits; AID 2462, 2010;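 active = over half of replicate activation scores above 10%, or exactly half above 10 with the replicate mean above 10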
CHT inh conf = CHT inhibitors, confirmation, cell-based, membrane potential dye, duplicate; 2,400 compounds, 70% hits; AID 493221, 2011; CHT activity remaining % of control (active compounds read low), % at 10 µM; CHT-expressing cells, choline membrane potential dye; LV-to-AA substituted CHT, HEK293 cells; shares compounds with CHT inh;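 active = choline transporter activity left, mean of duplicates at 10 µM, below buffer-only control mean minus 3 SD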;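 also: depolarization triggered by choline at its EC90 following an EC20 pre-addition; 0% = hemicholinium-3 full block and 100% = buffer-only control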
HEK293 MPD ctr = membrane potential effects in parental HEK293, counter-screen for CHT inhibitor project, cell-based, membrane potential dye | shares compounds with CHT inh | choline response; active = decrease or increase beyond buffer ±3SD | membrane potential ratio readout (active if shifted either direction beyond buffer ±3SD; no single direction) at 10 µM | 2,400 compounds, 4% hits;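 also: parental cells lack the transporter so any hit is non-specific; ratio is peak minus trough fluorescence over baseline after EC90 choline challenge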
Numbers without * were called inactive; i = inactive; x = no result shown. The list is not random: actives were taken first. Their share in the collection is about 3%.

SMILES	NALP1 inh	SUMO Mot1 rescue	CHT PAM	CHT inh	NALP3 yeast inh	A1 inh	CHT inh conf	HEK293 MPD ctr
O=C(NCCN1CCCC1)c1ccc2c(c1)N(Cc1cccc(Cl)c1)C(=O)c1ccccc1S2(=O)=O	28.0	163.4	i	-9.49*	6.3	0.5	34.2%*	i
Cc1ccc(S(=O)(=O)N2CCCC2CNC(=O)C(=O)NCc2ccccn2)cc1 (configuration not stated)	x	5.6	i	i	20.5	-0.3	x	x
O=C(OCCc1cc2ccccc2c(=O)o1)c1ccc2c(c1)OCO2	x	75.8	x	x	22.6	-1.4	x	x
CCCCc1ccc(NC(=O)CSc2nc(=O)n(CCN3CCOCC3)c3c2CCC3)cc1	x	201.4	i	i	-3.4	0.0	x	x
CC(C)(C)c1ccc(COC(=O)CN2C(=O)NC3(CCCC3)C2=O)cc1	x	7.6	i	i	5.6	0.0	x	x
CCc1nn(C(C)C(=O)NCCc2ccccc2)c(=O)c2cc3occc3n12 (configuration not stated)	17.7	11.1	i	-5.68*	8.9	0.7	i	i
COc1cccc(N2C(=O)N(c3ccccc3)C3CS(=O)(=O)CC32)c1 (configuration not stated)	1.4	125.9	i	-4.95*	-1.2	0.0	70.2%*	i
CCC(C(=O)NCc1ccccc1OC)c1ccccc1 (configuration not stated)	2.4	-20.4	i	i	9.6	0.6	i	i
CCCCCCCCn1ccc(=N)cc1	12.1	-9.0	i	i	0.0	-1.2	x	x
COC(=O)C(CC(=O)c1ccccc1)CC(=O)c1ccccc1	11.9	-1.9	i	-5*	23.7	0.6	i	i
CCN(CC)CCNC(=S)Nc1ccc2nc(N3CCCC3)cc(C)c2c1	1.8	-28.8	i	i	3.5	1.2	x	x
N#CC12CCCCC1CC1CCCCC1(C#N)N2CCO (configuration not stated)	8.4	-5.7	i	-5.74*	16.1	1.1	i	i
Cc1ncoc1C(=O)Nc1ccc(Oc2ccccc2)cc1	19.3	-3.3	i	-5.96*	47.1	-3.4	56.9%*	i
O=[N+]([O-])c1cccc(C2(O)COc3ccccc3O2)c1 (configuration not stated)	-0.4	-4.9	i	i	5.2	-0.2	x	x
CCN1C(=O)c2ccccc2S(=O)(=O)c2ccc(C(=O)NCCCN(CC(C)C)CC(C)C)cc21	17.9	-1.6	i	i	11.7	-0.2	x	x
CN(C(=O)c1ccccc1Cl)C1CCCCC1	38.0	-7.2	i	-6.75*	1.5	0.0	i	i
CSc1nnc(-c2sccc2OCc2ccc(C)cc2)n1C	-2.2	-10.0	i	-5.35*	-5.3	1.4	67.5%*	-9.82*
Cc1cc(C)cc(C(=O)NC(CC(N)=O)c2ccc(N3CCN(C)CC3)c([N+](=O)[O-])c2)c1 (configuration not stated)	22.9	13.9	i	i	-1.4	-0.3	x	x
COc1ccc(C(=O)NCCC2=CCCCC2)cc1OC1CCN(C(C)C)CC1	12.5	5.3	i	-11.1*	-2.9	-0.9	5.1%*	i
CC(C)C(NC(=O)c1ccccc1Br)c1ccccc1 (configuration not stated)	-19.5	7.7	i	-5.32*	-9.9	-0.1	i	i
CC(C)Oc1ccccc1C1NC(=O)CCC1[N+](=O)[O-] (configuration not stated)	31.0	-14.8	i	i	-1.4	0.8	x	x
O=C(Cn1cccc1C(=O)c1ccccc1)NCCc1ccccc1	19.0	-1.2	i	i	13.8	2.2	x	x
CC(c1ccco1)N(C(=O)c1cccc(Br)c1)c1ccccn1 (configuration not stated)	7.9	-23.1	i	i	1.4	0.3	x	x
CCc1nn(CCCC(=O)N2CCc3ccccc3C2)c(=O)c2cc3occc3n12	17.1	5.4	i	-5.68*	0.1	1.2	57.9%*	-9.01*
CC1CCCCC1NC(=O)Cn1nnc(-c2ccc(Cl)cc2)n1 (configuration not stated)	27.9	9.1	i	-6.29*	12.0	0.3	66.2%*	i
SMILES	NALP1 inh	SUMO Mot1 rescue	CHT PAM	CHT inh	NALP3 yeast inh	A1 inh	CHT inh conf	HEK293 MPD ctr
Cc1cc(SCc2cc(=O)n3ccsc3n2)nc2ccccc12	x	-5.6	i	-12.8*	28.8	0.0	-1.4%*	i
CCN1CCN(c2cc(C)c3cc(NC(=S)N4CCC5(CC4)OCCO5)ccc3n2)CC1	2.6	-9.1	i	-5.02*	7.0	0.0	39.6%*	i
Cc1cc(C)c(S(=O)(=O)NC2CC2)c(C)c1	7.0	7.4	i	i	-19.4	-0.6	x	x
CCC(C(=O)NCC1CCCO1)N(C(=O)c1snc(C(N)=O)c1N)c1ccc(Cl)cc1 (configuration not stated)	4.0	51.3	i	i	-3.6	1.1	x	x
Cc1ccc2ncc(S(=O)(=O)c3ccccc3)c(N3CCCCC3C)c2c1 (configuration not stated)	21.5	-11.7	i	-6.22*	7.3	-0.1	i	i
Cc1ccc(S(=O)(=O)N2CCN(CC(=O)Nc3ccccc3C(=O)NC3CC3)CC2)cc1	x	x	x	x	20.1	x	x	x
N=c1c2c(n(Cc3ccc(Br)cc3)c3c1CCC3)CCCC2	37.6	-25.4	i	i	-13.5	-0.1	x	x
CCCN1CCN(C(=S)Nc2ccc3nc(N4CCN(CC)CC4)cc(C)c3c2)CC1	6.8	19.5	i	-9.17*	7.1	1.0	22.2%*	i
Cc1cc(NC(=O)CS(=O)(=O)c2ccc(Cl)cc2)no1	3.4	-0.4	i	i	6.8	-0.6	x	x
O=C(Nc1ccccc1)N1CCCC(c2nc(-c3ccc(F)cc3)no2)C1 (configuration not stated)	9.7	-3.0	i	-5.85*	26.6	0.5	i	i
O=C(C[C@H]1C/C=C\CCC(=O)O[C@@H](c2ccccc2)CNC1=O)NCCO	x	-17.4	x	x	10.0	1.3	x	x
CSCCCNC(=O)c1ccc(OC2CCN(CCc3ccccc3)CC2)cc1	0.3	6.2	i	-5.99*	10.5	0.6	51.4%*	4.83*

From PubChem BioAssay
